Screening results as filed in PubChem.
RE007 growth inh = less growth of the S. pombe RE007 Vpr strain | actives 0.21% (n = 360,000) | S. pombe RE007 Vpr strain, BacTiter-Glo ATP luminescence, 24 h | Potency, µM (highest dose often 92.2 µM), most hits filed as inhibitors; active = well fitted falling curve with a large enough effect; inconclusive = small, poorly fitted or top-dose-only effect; inactive = no such curve, though single readings can be large or run the other way; also: nearly all actives have a fitted effect of over 50% in size
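Fission yeast strain RE007, carrying one chromosomally integrated HIV-1 vpr copy, was seeded at OD 0.01 in PMG+AL medium with 23 nL pinned compound. After 24 h at 30 °C and 99% humidity, viability was read by BacTiter-Glo luminescence.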
SARS PLP yeast = inhibitors of SARS-CoV papain-like protease in yeast; S. cerevisiae expressing SARS-CoV PLpro, growth rescue; Potency, µM (top dose mostly 32.9 µM), actives largely listed as activators; actives 0.19% (n = 330,000); also: nearly all actives have a fitted effect of over 55% in size
Pf growth 48h = P. falciparum growth inhibition at 48 hours (one generation). actives 5.9% (n = 310,000). P. falciparum luciferase growth in erythrocytes, 48 h. Potency, µM (top dose mostly 28.7 µM), usual class: inhibitors. AID 504832; active = well fitted inhibition curve with a large enough effect; inconclusive = small, poorly fitted or top-dose-only effect, or another doubt; inactive = no such curve, though single readings can be large or run the other way
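Luminescence readout; reporter = integrated firefly luciferase in P. falciparum. RBC culture at 2% hematocrit, 0.1% parasitemia final, 37 C/5% CO2; decreased signal taken as growth inhibition.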
Pf growth 96h = P. falciparum growth inhibition at 96 hour, primary screen for plastid delayed-death inhibitors; P. falciparum luciferase reporter growth, 96 h; Potency, µM (titrated, usually from 28.7 µM), usual class: inhibitors; actives 6.9% (n = 320,000); active = well fitted inhibition curve with a large enough effect; inconclusive = small, poorly fitted or top-dose-only effect, or another doubt; inactive = no such curve, though single readings can be large or run the other way
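Two parasite generations (96 h, 37 C, 5% CO2) of compound exposure in infected erythrocytes (0.05% parasitemia, 2% hematocrit). Luciferase-reporter P. falciparum; decreased luminescence indicates inhibited growth, aimed at apicoplast-acting delayed death.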
NS1 function inh = influenza NS1 inhibition; Potency, µM (doses to about 46.1 µM); AID 2326; actives 0.4% (n = 270,000); also: actives are rising curves; nearly all actives have a fitted effect of over 50% in size
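OD600 was taken as the measure of yeast growth restored by compound in an NS1-expressing S. cerevisiae strain. Cells had been washed out of glucose medium and diluted 1:100 into galactose -URA medium, pH 6.0.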
Numbers stand for hits; - = inactive; ? = inconclusive; . = not tested or not shown; [ ] = dose if it differs, or a comment. An excerpt weighted towards active compounds, which were near 9.5% of everything screened. Unless noted, calls follow the shape of the full dose curve.

SMILES	RE007 growth inh	SARS PLP yeast	Pf growth 48h	Pf growth 96h	NS1 function inh
O=C(C[n+]1cccc(CNC(=O)c2ccc(OC(F)F)cc2)c1)Nc1ccc(F)cc1	-	-	8.3µM	0.74µM	-
CC(=O)O[C@H]1CC[C@@]2(C)C(=CC[C@@H]3[C@@H]4CC[C@H](c5cc(C(F)(F)F)n(C(C)=O)n5)[C@]4(C)CC[C@@H]32)C1	.	.	.	.	-
CC(=O)Nc1nc(C)c(-c2csc(Nc3ccccn3)n2)s1	-	-	-	?	-
CC(=O)[C@@H](C)CCO[C@@]1(C)OCC[C@@H]1C	.	.	.	.	-
CCOCCCNC(=O)CCn1ccc2cc(S(=O)(=O)N3CCCC3)ccc21	-	-	?	10µM	-
CSc1ccccc1NC(=O)CN1CCN(c2ccccn2)CC1	-	-	7.4µM	8.3µM	-
Cc1cccn2c(CN(C)CCC3CCCCO3)c(C(=O)N3CCCCC3)nc12 (stereo not drawn)	-	-	-	13µM	-
CCOC(=O)c1c(C)n(Cc2ccco2)c2ccc(OC)cc12	-	-	-	.	-
CN(C(=O)c1ccc(NC(=O)Cc2ccc(NC(=O)C3CCN(C(=O)C4CCCCC4)CC3)cc2)cc1)C1CCCC1	-	.	.	.	.
C[C@H](O)[C@@H]1C(=O)N2CCc3c([nH]c4ccccc34)[C@@H]2C[C@@H]1N(C)S(=O)(=O)c1ccccc1	-	.	.	.	.
S=C(NC12CC3CC(CC(C3)C1)C2)N1CCCC1	-	-	-	-	-
CCCCNC(=O)CS(=O)Cc1nc(-c2cccc(C)c2)oc1C (stereo not drawn)	-	-	.	0.1µM	-
Cc1cccc(NC(=S)N=Nc2c(O)n(CN3CCOCC3)c3ccccc23)c1C	?	-	4.65µM	-	-
Cc1cc2oc(=O)cc(CN3CCCCC3)c2cc1C(C)C	-	-	7.38µM	-	-
COc1ccc(N2C(=O)CC(N(CCc3ccc(OC)c(OC)c3)C(=S)Nc3ccccc3)C2=O)cc1 (stereo not drawn)	-	-	4.7µM	?	-
CCN(CC)S(=O)(=O)c1ccc(N2CCOCC2)c(NC(=O)CCC2CCCCC2)c1	-	-	8.3µM	?	-
Cc1ccc(S(=O)(=O)N2CC(O)C[C@H]2C(=O)OCC(=O)N2CCN(c3ccc(F)cc3)CC2)cc1C (stereo partly drawn)	-	.	.	.	.
Cc1cc(C)c(C)c(OCCNCc2ccccc2)c1	-	-	-	11.7µM	-
N/N=C1/c2ccccc2N[C@H]1OC(=O)Nc1cccc(Cl)c1	.	.	.	.	-
CCCCn1c(-c2csc3c2CCCC3)n[nH]c1=S	-	-	.	-	-
COc1ccc(N(C)S(=O)(=O)c2cccc(C(=O)OC(C)C(=O)NC3CCCCC3C)c2)cc1 (stereo not drawn)	-	.	11.7µM	-	.
COc1cc(Br)c(C(C)NC(=O)c2ccccc2)cc1OC (stereo not drawn)	-	-	13µM	12µM	-
O=C(COC(=O)c1ccccc1O)Nc1ccc(N2CCOCC2)cc1	-	-	-	-	.
CCCCCn1c(N2CCN(Cc3ccccc3)CC2)nc2c1c(=O)[nH]c(=O)n2C	-	-	11.7µM	?	-
Cc1ccc(-c2nc(CS(=O)CC(=O)NCCCN3CCN(Cc4ccccc4)CC3)c(C)o2)cc1 (stereo not drawn)	-	-	?	6.6µM	-
SMILES	RE007 growth inh	SARS PLP yeast	Pf growth 48h	Pf growth 96h	NS1 function inh
COc1ccc(CN(C)C[C@@H]2OCc3cnnn3CCCC(=O)N([C@H](C)CO)C[C@H]2C)cc1	-	.	.	.	.
CCOCCn1c(N2CCN(c3ccccc3)CC2)nc2c1c(=O)n(C)c(=O)n2C	-	-	?	.	-
Cn1nc(N)c2ncc(-c3ccc(Cl)cc3)nc21	-	.	.	.	.
O=C(Nc1cc2c3c(c1)C1CCCC1CN3CC1CCCC21)c1ccccc1 (stereo not drawn)	-	-	13.1µM	-	-
Cn1cc(CNCc2cn[nH]c2-c2ccc(F)cc2)c(-c2ccc3c(c2)OCCO3)n1	-	-	-	-	-
Cn1c(=O)c2cc(S(=O)(=O)NC(C(=O)N3CCCCCC3)c3ccccc3)ccc2n(C)c1=O (stereo not drawn)	-	-	.	10µM	-
CC(C)CCC(C(=O)O)C(C)CC(=O)NC1CCCCC1 (stereo not drawn)	-	-	-	-	-[9.22 µM]
O=C1CCc2cc(S(=O)(=O)Nc3cccc(F)c3)cc3c2N1CC3	-	?	-	-	.
COc1ccc(OC)c(CCNC(=O)c2ccc(NC3=NC4CS(=O)(=O)CC4S3)cc2)c1 (stereo not drawn)	-	-	-	-	?
CCOCC(=O)Nc1nc(-c2ccccc2)c(CC)s1	?	-	-	.	-
CCC(C)(O)c1[nH]c2ccc(C(=O)OC)cc2c1C (stereo not drawn)	-	-	-	-	-
Cc1c(OC(C)C(=O)NCc2ccncc2)ccc2c3c(c(=O)oc12)CCCC3 (stereo not drawn)	-	-	?	9.3µM	-
Cc1cc2nccc(-c3ccc(OCCCF)cc3)n2n1	-	-	-	-	-
N#Cc1ccc(/C=N/NC(=S)Nc2ccc(S(=O)(=O)N3CCOCC3)cc2)cc1	-	-	?	?	-
C=CCOc1ccc(C(=O)Nc2ccc(OCC)cc2)cc1	-	-	-	4.15µM	-
CCc1ccc(CNC(=O)C2CCC(=O)N2C2CCCCC2)cc1 (stereo not drawn)	-	-	.	-	-
O=C(NCCc1ccccc1)c1ccc(CS(=O)(=O)c2ccc(Br)cc2)o1	-	-	-	4.1µM	-
CCCC(=O)Nc1nc(C)c(-c2csc(Nc3cc(OC)ccc3OC)n2)s1	-	-	?	?	-
COc1ccc(NC(C)=O)cc1S(=O)(=O)Nc1ccccc1C(=O)NCCc1ccccc1	-	-	-	-	-
CC(CNS(=O)(=O)c1ccccc1)(c1ccccc1)N1CCOCC1 (stereo not drawn)	-	-	-	?	-
O=C(N/N=C(\c1ccccc1)c1ccccn1)c1ccccc1Cl	-	-	2.3µM	2.6µM	-
C#CCOCCOCCOCCNc1nc(N2CCN(C(=O)Cn3cc(CCCN=C(N)N)nn3)CC2)nc(N2CCN(C(=O)[C@H](CCCCN)n3cc(CC(C)O)nn3)CC2)n1 (stereo partly drawn)	-	-	?	?	.
O=C(Nc1ccc2c(c1)OCO2)C1CC(=O)N(c2ccc(F)cc2)C1 (stereo not drawn)	-	-	-	?	-
CN(C)c1ccc(/C=C/c2ccc3c4ccccc4ccc3[n+]2-c2ccccc2)cc1	28µM	-	8.3µM	?	.
Cc1ccc(-c2nc3c4ccccc4ccn3c2CN2CCCCC2)cc1	-	-	9.3µM	-	-
CC(C)(C)C1CCc2[nH]c3ccccc3c(=O)c2C1 (stereo not drawn)	?	-	0.52µM	?	-
C#Cc1ccc([C@@H]2C=C(C(=O)N3CCN(Cc4ccccc4)CC3)O[C@H](OCC)[C@H]2CCCO)cc1	-	-	?	6.6µM	-
COc1ccc(C)cc1Nc1n[n+](C)c(-c2c3ccccc3cc3ccccc23)s1	-	-	?	?	-
Cc1cc2c(NCc3ccccc3)ncnc2s1	-	-	?	-	-
CN(C)CCCNc1nc2cc(-c3cnn(Cc4ccccc4)c3)sc2c(=O)n1C	-	.	.	.	.
